Inconclusive results are not listed. Entries that show only a call come without a potency. Calls of active or inactive are those of the source. Calls come from the whole dose curve; as a rule, active = well fitted cell-killing curve with a large enough effect in the repeat runs; inconclusive = weak or mixed curves, or effect the other way; inactive = no such curve, though single readings can be large or run the other way.
test: qHTS assay to identify small molecule antagonists of the sonic hedgehog signaling (Shh) pathway - cell viability counter screen (AID 1259367); settings: NIH/3T3 Gli1-Luc viability, CellTiter-Fluor, 24 h; series mostly up to 92.4 µM; note: nearly all actives have a fitted effect of over 55% in size
From the text: National Center for Advancing Translational Sciences [NCATS]
NIH Chemical Genomics Center [NCGC]
U.S. Environmental Protection Agency [EPA]
National Institutes of Environmental Health Sciences [NIEHS]
National Toxicology Program [NTP]
U.S. Food and Drug Administration [FDA]
The sonic hedgehog (Shh) pathway is essential for normal embryonic development. Dysregulation of the Shh pathway can cause severe developmental defects in organs. Therefore chemicals that interfere with the pathway are potential developmental toxicants. A cell line designated 3T3Gli1-Luc (DMB/OARSA/CFSAN/FDA, Laurel, MD), a NIH/3T3 derived clone containing stably integrated Gli1-Luc reporter is used to detect chemical interference of the Shh pathway, by changes in the expression of the firefly Luc gene under the control of the Gli1 transcriptional response element. This cell line was used to screen Tox21 libraries for identifying and prioritizing the potential developmental toxicants that interfere Shh pathway. Conditioned medium-stimulated mode was used to screen for chemicals inhibiting Shh signaling. The cytotoxicity of the compounds was tested in parallel by measuring the cell viability using CellTiter-Fluor assay system (Promega, Madison, WI) in the same wells.
Tox21 Assay Protocol Summary:
3T3 Gli1-Luc cells were dispensed at 2,000 per well in 5uL of culture medium into white solid bottom 1536-well plates (Greiner Bio-One, Monroe, NC) using a Multidrop Combi (Thermo Scientific, Waltham, MA) dispenser. The assay plates were incubated at 37 C and 5% CO2 for 4hr, and then 23nL of compounds dissolved in DMSO and positive control were transferred using a Pintool station (Wako, San Diego, CA). The compound transfer was followed by the addition of 1ul conditioned medium or assay buffer using two separate tips of Flying Reagent Dispenser (FRD, Aurora Discovery, San Diego, CA). The assay plates were incubated at 37C and 5% CO2 for 24hr. For viability read, after 23hr of compound treatment, 1uL of CellTiter-Fluor reagent (Promega Corporation, Madison, WI) was added to each well of the assay plates using Flying Reagent Dispenser (FRD, Aurora Discovery, San Diego, CA) and incubated the assay plates at 37C for 1hr. The fluorescence signal was quantified using a ViewLux plate reader (Perkin Elmer, Shelton, CT).
Potency is the fitted concentration of half-maximal effect.

Question: For CCCCCC(CO)CCC (stereo not given), which Potency is on record?
Answer: Its Potency is “inactive”.

Question: Which Potency does the source give for CC1(C)CCC(C)(C)c2cc(NC(=O)c3ccc(C(=O)O)cc3)ccc21 here?
Answer: The Potency was “inactive”.

Question: With O=S1(=O)N=C(O)c2ccccc21 as the compound, how does the Potency read?
Answer: Its Potency is “inactive”.

Question: With N#Cc1cc2ccccc2c2ccccc12 as the compound, how does the Potency read?
Answer: Its Potency is “inactive”.

Question: For CNCC[C@@H](Oc1ccccc1C)c1ccccc1, which Potency is on record?
Answer: The Potency was “inactive”.

Question: With CCCC[C@H]1CN(CC2CCOCC2)C(=O)OC12CCN(C1(C)CCN(C(=O)c3c(C)ncnc3C)CC1)CC2 as the compound, how does the Potency read?
Answer: The Potency was “inactive”.

Question: With NC(N)=NN=C(/C=C/c1ccc([N+](=O)[O-])o1)/C=C/c1ccc([N+](=O)[O-])o1 as the compound, how does the Potency read?
Answer: The Potency was 2.37 µM (active).

Question: Which Potency does the source give for CCCCc1cc2ccccc2c(OCCN(C)C)n1 here?
Answer: The Potency was “inactive”.

Question: With CC1(C)[C@H]2CC[C@]1(C)[C@H](O)C2 as the compound, how does the Potency read?
Answer: Its Potency is “inactive”.

Question: For CC(=O)[C@@]1(O)CC[C@H]2[C@@H]3C[C@H](C)C4=CC(=O)CC[C@]4(C)[C@H]3CC[C@@]21C, which Potency is on record?
Answer: Its Potency is “inactive”.

Question: With Cc1ncsc1CCO as the compound, how does the Potency read?
Answer: Its Potency is “inactive”.

Question: For FC(F)(F)C(F)(F)C(F)(F)C(F)(F)C(F)(F)C(F)(F)CCI, which Potency is on record?
Answer: The Potency was “inactive”.

Question: With Oc1ccc2c(c1)OCO2 as the compound, how does the Potency read?
Answer: The Potency was “inactive”.

Question: With c1ccc(OCc2ccc(CCCN3CCOCC3)cc2)cc1 as the compound, how does the Potency read?
Answer: The Potency was “inactive”.

Question: Which Potency does the source give for O=C1CCCCCO1 here?
Answer: Its Potency is “inactive”.

Question: For O=C(O)C(c1ccc(Cl)cc1)c1ccc(Cl)cc1, which Potency is on record?
Answer: The Potency was “inactive”.

Question: Which Potency does the source give for Nc1nc(N)c(-c2ccccc2)s1 here?
Answer: Its Potency is “inactive”.

Question: Which Potency does the source give for N#CCc1cccc(C(F)(F)F)c1 here?
Answer: The Potency was “inactive”.

Question: With CC(C)NCC(O)c1cc(O)cc(O)c1 (stereo not given) as the compound, how does the Potency read?
Answer: Its Potency is “inactive”.

Question: For CCCCCCCCCO, which Potency is on record?
Answer: The Potency was “inactive”.

Question: With COC(Cc1ccccc1)OC as the compound, how does the Potency read?
Answer: Its Potency is “inactive”.

Question: Which Potency does the source give for CC1=CCC(C(C)C)C=C1 (stereo not given) here?
Answer: Its Potency is “inactive”.

Question: Which Potency does the source give for CC(=O)O[C@@H]1C(=O)O[C@@H]2[C@H]1OC(=O)[C@@H]2OC(C)=O here?
Answer: Its Potency is “inactive”.

Question: With Cc1c(Cn2ccnc2)c2ccccc2n1CCC(=O)O as the compound, how does the Potency read?
Answer: The Potency was “inactive”.

Question: With Cc1ccc(C(=O)C(C)CN2CCCCC2)cc1 (stereo not given) as the compound, how does the Potency read?
Answer: Its Potency is “inactive”.

Question: With CC(=O)OCCc1ccccc1 as the compound, how does the Potency read?
Answer: The Potency was “inactive”.

Question: For Cc1ccc(C(N)=O)cc1N, which Potency is on record?
Answer: Its Potency is “inactive”.

Question: For CC(=O)N(O)CCCCCNC(=O)CCC(=O)N(O)CCCCCNC(=O)CCC(=O)N(O)CCCCCN, which Potency is on record?
Answer: The Potency was “inactive”.

Question: Which Potency does the source give for CC(C)(Oc1ccc(Cl)cc1)C(=O)OCCCOC(=O)C(C)(C)Oc1ccc(Cl)cc1 here?
Answer: Its Potency is “inactive”.

Question: Which Potency does the source give for CCN(CC)CCNC(C(=O)OCCC(C)C)c1ccccc1 (stereo not given) here?
Answer: The Potency was “inactive”.

Question: For CCN(CC)C(C)CN1c2ccccc2Sc2ccccc21 (stereo not given), which Potency is on record?
Answer: The Potency was “inactive”.

Question: Which Potency does the source give for CC(=O)NCCCS(=O)(=O)O here?
Answer: Its Potency is “inactive”.

Question: Which Potency does the source give for CCCCCCCCCC=O here?
Answer: Its Potency is “inactive”.

Question: With CCCCOC(=O)/C=C\C(=O)OCCCC as the compound, how does the Potency read?
Answer: The Potency was “inactive”.

Question: With O=[N+]([O-])c1cc[n+]([O-])cc1 as the compound, how does the Potency read?
Answer: The Potency was 61.1 µM (active).

Question: With CC(O)C1CCCCC1 (stereo not given) as the compound, how does the Potency read?
Answer: The Potency was “inactive”.

Question: With O=C(O)C1CCC(C(=O)O)CC1 (stereo not given) as the compound, how does the Potency read?
Answer: Its Potency is “inactive”.

Question: Which Potency does the source give for CC(C)c1ccccc1C(C)C here?
Answer: Its Potency is “inactive”.

Question: With CC(C)(C)c1cc(CCC(=O)OCC(COC(=O)CCc2cc(C(C)(C)C)c(O)c(C(C)(C)C)c2)(COC(=O)CCc2cc(C(C)(C)C)c(O)c(C(C)(C)C)c2)COC(=O)CCc2cc(C(C)(C)C)c(O)c(C(C)(C)C)c2)cc(C(C)(C)C)c1O as the compound, how does the Potency read?
Answer: The Potency was “inactive”.

Question: With O=CNc1ccccc1 as the compound, how does the Potency read?
Answer: Its Potency is “inactive”.

— PubChem BioAssay (Tox21)
